# Screens as filed in PubChem.
# BAZ2B inh: qHTS Assay for Inhibitors of BAZ2B | Bromodomain adjacent to zinc finger domain protein 2B (Homo sapiens), Q9UIF8 | AlphaScreen BAZ2B-H3K14Ac peptide displacement | Potency, µM (series often up to 114 µM), for the others: at the top dose activity change, negative = inhibition, most hits filed as inhibitors | 360,000 tested, 4.4% active; note: % is set by controls: 0 for no effect and ±100 for the full control effect; nearly all actives have a fitted effect of over 60% in size
#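 Inhibition is scored as reduced AlphaScreen emission. The BAZ2B/b-H3(5-23)K14Ac complex (50 nM each) in PBS pH 7.4, 0.01% Tween-20 meets compound (up to 110 uM) for 30 min at RT before bead addition.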
# JMJD2A Tudor: qHTS Assay for Inhibitors of JMJD2A-Tudor Domain; Lysine-specific demethylase 4A (Homo sapiens), O75164; AlphaScreen JMJD2A-Tudor / H3K4me3 peptide binding; Potency, µM (doses to about 114 µM), without a hit: at the top dose activity change, negative = inhibition, actives largely listed as inhibitors; 390,000 tested, 4.4% active; note: % is set by controls: 0 for no effect and ±100 for the full control effect; nearly all actives have a fitted effect of over 50% in size
# HP1b binding inh: HTS for Inhibitors of HP1-beta Chromodomain Interactions with Methylated Histone Tails. AlphaScreen HP1-beta / biotin-H3K9me3 peptide binding. 390,000 tested, 0.56% active. Potency, µM (series often up to 114 µM), for inactives: at the highest dose activity change, negative = inhibition, most hits filed as inhibitors. Chromobox protein homolog 1 (Homo sapiens), P83916; note: nearly all actives have a fitted effect of over 70% in size
# Target sequence (P83916 whole entry, looked up): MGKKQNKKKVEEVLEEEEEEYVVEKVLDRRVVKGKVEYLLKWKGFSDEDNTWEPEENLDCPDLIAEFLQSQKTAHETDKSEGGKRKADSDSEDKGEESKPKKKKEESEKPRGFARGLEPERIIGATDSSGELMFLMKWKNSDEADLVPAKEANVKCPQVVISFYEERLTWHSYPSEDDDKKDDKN
#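 HP1-beta protein (50 nM final) preincubated 30 min at room temperature with biotinylated H3(1-18)K9me3 peptide (50 nM) in PBS pH 7.4, 0.01% Tween-20, then compound added for 30 min. AlphaScreen streptavidin donor/nickel chelate acceptor beads (10 ug/mL final), 30 min dark, luminescence read.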
# L3MBTL1 inh: qHTS Assay for the Inhibitors of L3MBTL1; Potency, µM (series often up to 57.1 µM), without a hit: top-dose activity, negative = inhibition, hits mostly inhibitors; AlphaScreen L3MBTL1–H3K9me1 peptide binding; 230,000 tested, 0.66% active; Lethal(3)malignant brain tumor-like protein 1 (Homo sapiens), Q9Y468; note: % is set by controls: 0 for no effect and ±100 for the full control effect; nearly all actives have a fitted effect of over 60% in size
#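 L3MBTL1 (50 nM) pre-complexed 30 min with biotinylated H3(1-15)K9me1 peptide (75 nM), then compounds added for 30 min at room temperature; AlphaScreen streptavidin donor/nickel chelate acceptor beads (10 ug/mL final) read after 30 min dark incubation.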
# G9a inh: qHTS Assay for Inhibitors of Histone Lysine Methyltransferase G9a; 350,000 tested, 8.8% active; Potency, µM (highest dose often 102 µM), without a hit: at the highest dose activity, negative = inhibition, hits mostly inhibitors; G9a H3K9 monomethylation, AlphaScreen, 2 h; Histone-lysine N-methyltransferase EHMT2 (Homo sapiens), Q96KQ7; note: % is set by controls: 0 for no effect and ±100 for the full control effect; nearly all actives have a fitted effect of over 75% in size
# Target sequence (Q96KQ7 913-1193 limits assumed): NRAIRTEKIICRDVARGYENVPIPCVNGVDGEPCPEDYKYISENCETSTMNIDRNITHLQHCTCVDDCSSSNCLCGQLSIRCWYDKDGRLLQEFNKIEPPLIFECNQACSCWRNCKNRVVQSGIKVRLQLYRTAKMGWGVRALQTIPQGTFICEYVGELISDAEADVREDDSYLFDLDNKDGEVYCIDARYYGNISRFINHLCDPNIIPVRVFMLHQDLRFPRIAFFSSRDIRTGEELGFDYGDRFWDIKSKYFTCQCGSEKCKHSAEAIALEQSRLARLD
#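 Methyltransferase reactions run at room temperature for 2 h (20 nM enzyme, 500 nM biotin-H3K9 peptide, 20 uM SAM) after a 15 min compound preincubation; product detected by AlphaScreen beads and anti-H3K9me1 antibody.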
# GLS inhibitor: qHTS for Inhibitors of Glutaminase (GLS); GLS enzymatic activity, qHTS titration; Potency, µM (doses to about 45.5 µM), for inactives: at the top dose activity change, negative = inhibition, most hits filed as inhibitors; 410,000 tested, 0.21% active; note: % is set by controls: 0 for no effect and ±100 for the full control effect
#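 Enzyme dispensed in phosphate buffer (45 mM, pH 8.2, 0.02% Tween-20), compounds pinned in, then 1 mM L-glutamine solution and the glutamate oxidase–HRP–Amplex Red mix added; fluorescence read immediately and again after 30 min at room temperature.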
# Active calls of the source: *; ? = inconclusive; . = no result given; [ ] = another dose, or the depositor's remark. A selection: hits, their analogues and other compounds. The true share with any hit is near 10%. Calls come from the whole dose curve; as a rule, active = well fitted curve in the direction sought with a large enough effect; inconclusive = small, poorly fitted or top-dose-only effect, or another doubt; inactive = no such curve, though single readings can be large; an effect the other way counts as inactive or inconclusive. Potency is the fitted concentration of half-maximal effect.
SMILES,BAZ2B inh,JMJD2A Tudor,HP1b binding inh,L3MBTL1 inh,G9a inh,GLS inhibitor
COc1cccc(C(=O)CN2C3=NCCCN3c3ccccc32)c1,7%,-15%,20%,-2%,?,26%
CCOC(=O)CCc1c(C)nc(SCC(=O)O)c(C#N)c1C,9%,25µM*,11%,2%,8.9µM*,-12%
COc1ccc(NC(=O)COc2ccccc2C)cc1S(=O)(=O)N1CCCCC1,-4%,-27%,17%,0%,50µM*,3%
Cc1ccc2nc(Cc3ccc(N)cc3)[nH]c2c1,56µM*,-33%,18%,3%,2%[0.501 µM],26%
O=C(O)c1ccc(N/N=C/C=C/c2ccccc2)cc1,?,-31%,7%,.,71µM*,22%
Cc1ccc(/C=C/C(=O)c2ccc(C)cc2)cc1,11%,-1%,20%,11%,8%[59 µM],5%
Cc1ccc2c(c1)C(=O)OC(C(=O)Nc1ccccc1C(=O)O)C2 (stereo unspecified),39%,0%,75%,.,5%[59 µM],-3%
COc1cc(OC)c(OC)cc1/C=N/N(C)c1ccccc1,32µM*,45µM*,16µM*,.,8.9µM*,22%
COc1ccc(N/N=C(\C#N)C(=N)N2CCCCC2)cc1,-37%,-33%,27%,-25%,.,3%
Cc1cc(C)n2c(=S)[nH]nc2n1,40µM*,?,8.9µM*,-2%,1.1µM*,?
Cc1nn(C)c(-c2n[nH]c(=S)n2-c2ccccc2)c1Cl,3%,35µM*,19%,8%,3.2µM*,5%
Cc1ccc(NC(=O)N2CCc3cc(S(=O)(=O)N4CCC(C)CC4)ccc32)cc1,1%,0%,16%,.,-15%[59 µM],-3%
COc1ccc(CCC(=O)Nc2ccc(C)c([N+](=O)[O-])c2)cc1,?,?,-26%,-20%,10µM*,3%
CCC1CCCCN1C(=O)COc1ccc2c(c1)OCO2 (stereo unspecified),-22%,-12%,17%,.,71µM*,4%
C#CCOCCOCCOCCNc1nc(N2CCN(C(=O)[C@H](CCC(=O)O)n3cc(C(N)CC(C)C)nn3)CC2)nc(N2CCN(C(=O)[C@H](Cc3cc4ccccc4[nH]3)n3cc(C(N)CC(C)C)nn3)CC2)n1 (stereo partly specified),50µM*,?,12%,-22%,?,3%
O=S1(=O)CCC(NC(=S)NC2CCS(=O)(=O)C2)C1 (stereo unspecified),-31%,-2%,26%,2%,-1%[59 µM],1%
CN(C(=O)c1sc2nc(N3CCCC3)c3c(c2c1N)CC(C)(C)OC3)c1ccccc1,-25%,11%,38%,.,45µM*,-9%
O=C(CSc1nc2c([nH]c3ccccc32)c(=O)n1-c1ccccc1F)Nc1cccc(Cl)c1,-15%,-15%,20%[57 µM],.,-3%[59 µM],8%
CCOC(=O)C1CCN(Cc2ccc(N(C)C)cc2)CC1,45µM*,3.5µM*,?,.,?,31%
COc1cccc(-c2nc(CS(=O)(=O)CC(=O)NCc3ccc(C)cc3)c(C)o2)c1,-15%,-15%,42%,.,-17%[59 µM],-12%
CCc1ccc(CCC(=O)Nc2nnc(C)s2)o1,-11%,-18%,20%,-2%,-25%[12.7 µM],1%
COC(=O)Cc1c(C)c2ccc3c(c2oc1=O)CN(Cc1ccc(Cl)cc1)CO3,-24%,-24%,35%,.,-24%[59 µM],18%
CCCS(=O)(=O)N1CCN(Cc2ccc(OCc3ccccc3)c(OC)c2)CC1,.,28µM*,?,.,.,-4%
Cc1ccc(C(=O)c2nc3c(n2O)CCCC3)cc1,5%,35µM*,-2%,.,?,-1%
C=CCn1c(-c2ccoc2)n[nH]c1=S,?,5µM*,?,2%,26%[0.501 µM],2%
